From PubChem BioAssay (NCATS)
“And” between values parts separate entries of the source, which are not always exact repeats. Equal values may be shown once. Results filed as inconclusive are left out. More than one record can exist for a structure, and the calls need not agree. The source made the active and inactive calls. Unless noted, the rule behind the calls is not given here.

Legend:
[1] = qHTS profiling for inhibitors of Plasmodium falciparum (3D7) proliferation (AID 743322);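 note: infected erythrocytes exposed to compound for 72 h before lysis; 100% = DMSO vehicle wells and 0% = 0.29 µM artemisinin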; conditions: P. falciparum 3D7 proliferation; at 28.7 µM (top of the series)
Outline: (§1)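 Parasite DNA was quantified by SYBR Green I fluorescence (ex 485, em 535 nm) after overnight lysis in saponin/Triton buffer at room temperature. Cultures at 0.3% parasitemia and 2.5% hematocrit were first exposed to compound for 72 h at 37 C; signals were normalised to artemisinin (0.29 uM) and vehicle wells.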

[2] = qHTS profiling for inhibitors of Plasmodium falciparum (DD2) proliferation (AID 743323); conditions: lower = more inhibition; at 28.7 µM (top of the series)
Outline: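 Parasite proliferation measured via DNA-dye fluorescence, as uninfected erythrocytes lack DNA. Cultures at 0.3% parasitemia and 2.5% hematocrit incubated 72 h with compound; signal scaled between vehicle and 0.29 uM artemisinin wells.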

[3] = qHTS profiling for inhibitors of Plasmodium falciparum (HB3) proliferation (AID 743324; active = well fitted curve in the direction sought with a large enough effect; an effect the other way counts as inactive or inconclusive;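 note: 100% = DMSO vehicle wells and 0% = artemisinin-treated control wells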); conditions: Plasmodium falciparum HB3 blood-stage proliferation; at 28.7 µM (top of the series)
Outline: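 SYBR Green fluorescence (485 ex/535 em) of lysed cultures, incubated overnight at room temperature in the dark, quantifies parasite DNA. Infected erythrocytes at 0.3% parasitemia and 2.5% hematocrit were exposed 72 h; values normalized to DMSO and 0.29 uM artemisinin controls.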

[4] = qHTS profiling of the MIPE4 collection as inhibitors of Plasmodium falciparum (3D7) proliferation (AID 743344);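 note: scaled between DMSO vehicle wells and 0.29 µM artemisinin as full inhibition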; conditions: P. falciparum 3D7 in erythrocytes, SYBR Green DNA fluorescence, 72 h; at 28.5 µM (top of the series)
Outline: as §1

[5] = qHTS profiling of the MIPE4 collection as inhibitors of Plasmodium falciparum (DD2) proliferation (AID 743345); conditions: P. falciparum Dd2 in erythrocytes, SYBR Green DNA, 72 h; at 28.5 µM (top of the series)
Outline: as §1

[6] = qHTS profiling of the MIPE4 collection as inhibitors of Plasmodium falciparum (DD2) proliferation (Rep 2) (AID 743346); conditions: P. falciparum Dd2 in erythrocytes, SYBR Green DNA, 72 h; at 28.5 µM (top of the series)
Outline: as §1

[7] = qHTS profiling of the MIPE4 collection as inhibitors of Plasmodium falciparum (HB3) proliferation (AID 743347);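 note: plate controls were DMSO vehicle wells for no effect and artemisinin wells for full effect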; conditions: P. falciparum HB3 in erythrocytes, SYBR Green DNA, 72 h; at 28.5 µM (top of the series)
Outline: as §1

[8] = target: Cytochrome P450 2C9 (Homo sapiens) (UniProt P11712); test: qHTS Assay for Inhibitors and Substrates of Cytochrome P450 2C9 (AID 883; active = well fitted curve in the direction sought with a large enough effect; an effect the other way counts as inactive or inconclusive; note: % is set by controls: 0 for no effect and ±100 for the full control effect; nearly all actives have a fitted effect of over 60% in size)
Sequence of Cytochrome P450 2C9 (Homo sapiens) (P11712 whole entry, looked up): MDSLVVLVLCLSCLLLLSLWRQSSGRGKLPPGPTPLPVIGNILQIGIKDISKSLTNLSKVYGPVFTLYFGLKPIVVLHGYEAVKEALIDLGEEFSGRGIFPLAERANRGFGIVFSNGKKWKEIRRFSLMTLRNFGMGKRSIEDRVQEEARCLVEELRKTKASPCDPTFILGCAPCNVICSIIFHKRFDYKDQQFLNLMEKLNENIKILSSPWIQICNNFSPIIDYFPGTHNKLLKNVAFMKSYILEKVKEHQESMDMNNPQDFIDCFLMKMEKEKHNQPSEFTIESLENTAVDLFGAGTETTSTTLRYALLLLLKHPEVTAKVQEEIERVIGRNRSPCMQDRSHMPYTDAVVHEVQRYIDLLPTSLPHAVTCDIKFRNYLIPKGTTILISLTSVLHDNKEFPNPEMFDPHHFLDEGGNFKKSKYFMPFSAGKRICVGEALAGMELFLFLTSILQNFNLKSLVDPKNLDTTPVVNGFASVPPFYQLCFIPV
Outline: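 10nM CYP2C9 + 100uM Luciferin-H (=KM), 25mM KPO4; cpd 10 min 37C; NADPH regen, 60 min 37C; stop/detect with P450 Glo-Buffer 20 min; luminescence. Norm. to 57uM sulphaphenazole as full inhibition.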

[9] = target: Cytochrome P450 3A4 (Homo sapiens) (UniProt P08684); test: qHTS Assay for Inhibitors and Substrates of Cytochrome P450 3A4 (AID 884; active = well fitted curve in the direction sought with a large enough effect; an effect the other way counts as inactive or inconclusive; note: nearly all actives have a fitted effect of over 50% in size; note: potency is the fitted concentration of half-maximal effect; for activity change, negative = inhibition: % is set by controls: 0 for no effect and ±100 for the full control effect)
Sequence of Cytochrome P450 3A4 (Homo sapiens) (P08684 whole entry, looked up): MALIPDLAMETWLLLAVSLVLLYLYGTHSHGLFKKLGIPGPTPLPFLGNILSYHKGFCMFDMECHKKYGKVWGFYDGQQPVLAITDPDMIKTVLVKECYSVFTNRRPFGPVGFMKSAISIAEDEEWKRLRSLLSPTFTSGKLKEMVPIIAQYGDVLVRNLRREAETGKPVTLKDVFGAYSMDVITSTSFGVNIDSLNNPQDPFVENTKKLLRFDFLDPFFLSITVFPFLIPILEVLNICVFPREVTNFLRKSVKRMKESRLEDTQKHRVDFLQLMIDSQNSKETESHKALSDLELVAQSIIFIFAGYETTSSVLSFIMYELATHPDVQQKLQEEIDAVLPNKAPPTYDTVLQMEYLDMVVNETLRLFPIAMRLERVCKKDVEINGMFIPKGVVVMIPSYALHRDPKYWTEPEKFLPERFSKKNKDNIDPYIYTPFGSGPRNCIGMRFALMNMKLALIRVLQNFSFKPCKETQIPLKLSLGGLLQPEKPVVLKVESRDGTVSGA
Outline: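 Luminescent readout of luciferin produced by CYP3A4 (20 nM) dealkylation of Luciferin-PPXE, 25 uM (its KM). NADPH-driven reaction ran 60 min at RT after 10 min compound preincubation; data scaled to 57 uM ketoconazole as 100% inhibition.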

[10] = target: Cytochrome P450 3A4 (Homo sapiens) (UniProt P08684); test: qHTS Assay for Activators of Cytochrome P450 3A4 (AID 885; active = well fitted curve in the direction sought with a large enough effect; an effect the other way counts as inactive or inconclusive; note: nearly all actives have a fitted effect of over 65% in size)
Outline: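 Using 20nM recombinant human CYP3A4 in potassium phosphate (200mM), substrate Luciferin-PPXE at 25uM, luminescent luciferin detection followed a 60-min RT NADPH reaction; data scaled to 57 uM ketoconazole.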

[11] = target: Cytochrome P450 2D6 (Homo sapiens) (UniProt P10635); test: qHTS Assay for Inhibitors and Substrates of Cytochrome P450 2D6 (AID 891; active = well fitted curve in the direction sought with a large enough effect; an effect the other way counts as inactive or inconclusive;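 note: luciferin methyl ether substrate demethylated by CYP2D6 with NADPH regeneration; % is set by controls: 0 for no effect and ±100 for the full control effect; nearly all actives have a fitted effect of over 60% in size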)
Sequence of Cytochrome P450 2D6 (Homo sapiens) (P10635 whole entry, looked up): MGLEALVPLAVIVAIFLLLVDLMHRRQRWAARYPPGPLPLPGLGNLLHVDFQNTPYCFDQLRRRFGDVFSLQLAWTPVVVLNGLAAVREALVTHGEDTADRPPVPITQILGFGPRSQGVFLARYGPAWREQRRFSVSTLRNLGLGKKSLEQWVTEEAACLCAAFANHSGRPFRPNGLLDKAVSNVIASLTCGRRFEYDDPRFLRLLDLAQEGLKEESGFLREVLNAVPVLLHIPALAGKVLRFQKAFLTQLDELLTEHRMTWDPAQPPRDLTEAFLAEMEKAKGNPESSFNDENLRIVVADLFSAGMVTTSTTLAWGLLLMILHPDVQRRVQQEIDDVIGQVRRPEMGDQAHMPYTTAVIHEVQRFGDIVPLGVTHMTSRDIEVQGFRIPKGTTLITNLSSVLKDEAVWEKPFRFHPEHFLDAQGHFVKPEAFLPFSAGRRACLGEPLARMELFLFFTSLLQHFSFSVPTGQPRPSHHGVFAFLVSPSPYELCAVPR
Outline: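 Luminescent read-out of luciferin formed by 5 nM human CYP2D6 demethylating 30 uM Luciferin-ME EGE (Km level) over 60 min at room temperature after NADPH regeneration addition. Data normalized to full inhibition by 1.43 uM quinidine.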

[12] = target: Cytochrome P450 2C19 (Homo sapiens) (UniProt P33261); test: qHTS Assay for Inhibitors and Substrates of Cytochrome P450 2C19 (AID 899; active = well fitted curve in the direction sought with a large enough effect; an effect the other way counts as inactive or inconclusive; note: % is set by controls: 0 for no effect and ±100 for the full control effect; nearly all actives have a fitted effect of over 60% in size)
Sequence of Cytochrome P450 2C19 (Homo sapiens) (P33261 whole entry, looked up): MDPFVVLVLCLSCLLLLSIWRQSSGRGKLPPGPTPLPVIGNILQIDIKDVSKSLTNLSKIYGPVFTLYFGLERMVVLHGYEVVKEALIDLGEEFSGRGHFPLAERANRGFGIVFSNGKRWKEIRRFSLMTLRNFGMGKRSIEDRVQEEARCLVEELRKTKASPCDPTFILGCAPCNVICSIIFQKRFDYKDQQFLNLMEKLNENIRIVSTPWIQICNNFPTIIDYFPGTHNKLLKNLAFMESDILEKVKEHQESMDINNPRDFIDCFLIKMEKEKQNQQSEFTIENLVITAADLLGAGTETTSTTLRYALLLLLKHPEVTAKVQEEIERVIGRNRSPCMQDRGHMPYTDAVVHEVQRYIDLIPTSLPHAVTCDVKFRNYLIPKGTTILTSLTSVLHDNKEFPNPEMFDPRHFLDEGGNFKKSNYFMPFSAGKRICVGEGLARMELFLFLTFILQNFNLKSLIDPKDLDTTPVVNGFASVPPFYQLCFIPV
Outline: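 Luminescent read-out of luciferin formed from Luciferin-H EGE (10uM, equal to KM). Enzyme 5nM in 50mM KPO4; compound added, 10 min at 37C, then NADPH regenerating system for 60 min at 37C. Full inhibition defined by 57uM ketoconazole.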

With `CCN(CC)CCOc1ccc2c(=O)c3ccc(Cl)cc3n(CCN(CC)CC)c2c1` as the compound, how does the remaining parasite growth % (stronger effect = lower value) [1] read?
Its remaining parasite growth % (stronger effect = lower value) is -1.28%.

What about the activity, percent of control [2] of the same compound?
Its activity, percent of control is 0.385%.

And the remaining proliferation (% of control), lower = more inhibition [3]?
Its remaining proliferation (% of control), lower = more inhibition is -0.0504%.

What about the parasite growth, % of DMSO control [4] of the same compound?
The parasite growth, % of DMSO control was 4.98%.

And the parasite growth remaining, % of DMSO control (lower = more inhibition) [5]?
The parasite growth remaining, % of DMSO control (lower = more inhibition) was 6.06%.

What about the parasite growth, % of control (lower = inhibition) [6] of the same compound?
The parasite growth, % of control (lower = inhibition) was 27.8%.

What about the growth, % of control [7] of the same compound?
The growth, % of control was 5.14%.

Which Potency [8] does the source give for `O=C1C[C@@H](O)[C@@H](O)[C@H]2[C@@H]3C(=O)N(Cc4ccccc4)C(=O)[C@@H]3CC[C@H]12` here?
Its Potency is “inactive”.

Which Potency [8] does the source give for `C=C(C)C(=O)OCC1CN2C(CCC(C)C2c2ccc(Br)cc2)C(=O)O1` (configuration not stated) here?
Its Potency is “inactive”.

And the Potency [9]?
Its Potency is 3160 nM (active).

What about the activity change, negative = inhibition [9] of the same compound?
Its activity change, negative = inhibition is -21.6% [at 11.4 µM] (inactive).

What about the activity change, positive = activation [10] of the same compound?
Its activity change, positive = activation is -55% [at 11.4 µM] (inactive) and -73.8% [at 11.4 µM] (inactive).

And the Potency [11]?
The Potency was “inactive”.

What about the Potency [12] of the same compound?
Its Potency is “inactive”.

With `O=CN(O)CCCP(=O)(O)O` as the compound, how does the remaining parasite growth % (stronger effect = lower value) [1] read?
Its remaining parasite growth % (stronger effect = lower value) is 11.2%.

What about the activity, percent of control [2] of the same compound?
Its activity, percent of control is 11.8%.

And the remaining proliferation (% of control), lower = more inhibition [3]?
Its remaining proliferation (% of control), lower = more inhibition is 14.2%.

What about the parasite growth, % of DMSO control [4] of the same compound?
The parasite growth, % of DMSO control was 14.4%.

What about the parasite growth remaining, % of DMSO control (lower = more inhibition) [5] of the same compound?
The parasite growth remaining, % of DMSO control (lower = more inhibition) was 19.9%.

And the parasite growth, % of control (lower = inhibition) [6]?
The parasite growth, % of control (lower = inhibition) was 17.4%.

And the growth, % of control [7]?
The growth, % of control was 9.42%.

Which Potency [8] does the source give for `CCOC(=O)N/N=C1/C[C@@H](O)[C@@H](O)[C@@H]2[C@@H]3C(=O)N(c4cccc(Oc5ccccc5)c4)C(=O)[C@H]3CC[C@@H]12` here?
Its Potency is “inactive”.

Which results are given for `C[C@H]1CCN(C(=O)CC#N)C[C@H]1N(C)c1ncnc2[nH]ccc12`?
parasite growth, % of DMSO control [4]: 69.9%; parasite growth remaining, % of DMSO control (lower = more inhibition) [5]: 98.8%; parasite growth, % of control (lower = inhibition) [6]: 51.2%; growth, % of control [7]: 114%

Which results are given for `COc1ccc(S(=O)(=O)N(CCO)c2ccccc2CN(C)CC=Cc2ccc(Cl)cc2)cc1`?
parasite growth, % of DMSO control [4]: 6.17%; parasite growth remaining, % of DMSO control (lower = more inhibition) [5]: 26.4%; parasite growth, % of control (lower = inhibition) [6]: 18.1%; growth, % of control [7]: 9.71%

For `COc1cc(C)c2c(Oc3cccc(C(F)(F)F)c3)c(OC)cc(NCCCC(C)N)c2n1` (configuration not stated), which parasite growth, % of DMSO control [4] is on record?
The parasite growth, % of DMSO control was 3.66%.

And the parasite growth remaining, % of DMSO control (lower = more inhibition) [5]?
The parasite growth remaining, % of DMSO control (lower = more inhibition) was 6.22%.

What about the parasite growth, % of control (lower = inhibition) [6] of the same compound?
The parasite growth, % of control (lower = inhibition) was 16%.

And the growth, % of control [7]?
Its growth, % of control is 2.71%.

What does the source list for `CC(=O)NCC1CN(c2ccc(N3CCOCC3)c(F)c2)C(=O)O1` (configuration not stated)?
parasite growth, % of DMSO control [4]: 91.2%; parasite growth remaining, % of DMSO control (lower = more inhibition) [5]: 94.2%; parasite growth, % of control (lower = inhibition) [6]: 75.9%; growth, % of control [7]: 99%

For `COc1ccc(C#CC2C=CC(OC(C)=O)C(COC(C)=O)O2)cc1` (configuration not stated), which Potency [8] is on record?
Its Potency is “inactive”.

And the Potency [9]?
Its Potency is 2510 nM (active).

What about the activity change, negative = inhibition [9] of the same compound?
The activity change, negative = inhibition was -3.53% [at 11.4 µM] (inactive).

And the activity change, positive = activation [10]?
The activity change, positive = activation was -88.8% [at 11.4 µM] (inactive).

What about the Potency [11] of the same compound?
The Potency was “inactive”.

Which results are given for `CC(C)=CCCC(C)=CCNCCNC1C2CC3CC(C2)CC1C3` (configuration not stated)?
parasite growth, % of DMSO control [4]: 4.83%; parasite growth remaining, % of DMSO control (lower = more inhibition) [5]: 6.17%; parasite growth, % of control (lower = inhibition) [6]: 13.8%; growth, % of control [7]: 2.71%
